Compound activity from PubChem BioAssay.
AMA1 RON2 block = inhibitors of Plasmodium falciparum AMA1-RON2 interaction. AlphaScreen AMA1-biotinylated RON2 peptide binding. Potency, µM (doses to about 58.2 µM), for the others: at the highest dose activity change, negative = inhibition, usual class: inhibitors. AID 720542. actives 0.2% (n = 360,000);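 also: 0% = vehicle wells and -100% = peptide control; nearly all actives have a fitted effect of over 45% in size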
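AMA1 (3D7) with his tag at 25 nM final met compounds first, then biotinylated RON2 peptide at 25 nM; detection used donor plus acceptor beads, 10 µg/mL apiece, read by AlphaScreen after 30 min at room temperature.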
Pf growth 48h = inhibits P. falciparum growth in the first generation, 48 h | P. falciparum luciferase growth in erythrocytes, 48 h | actives 5.9% (n = 310,000) | AID 504832 | Potency, µM (highest dose often 28.7 µM), without a hit: at the top dose activity change, negative = inhibition, actives largely listed as inhibitors
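Cell-based growth assay: transgenic P. falciparum expressing firefly luciferase, cultured in red cells within RPMI 1640 containing 0.5% w/v Albumax, 24 mM bicarbonate and gentamycin. A drop in luciferase activity indicates inhibition.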
Pf growth 96h = P. falciparum growth inhibition at 96 hours | actives 6.9% (n = 320,000) | P. falciparum luciferase reporter growth, 96 h | Potency, µM (series often up to 28.7 µM), without a hit: at the highest dose activity change, negative = inhibition, actives largely listed as inhibitors | AID 504834
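Infected RBCs, 2% Hct / 0.05% parasitemia final; luciferase-reporter P. falciparum; cpd 96 h, 37 C, 5% CO2; luciferase detection reagent; luminescence.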
HCV inhibitor = HCV inhibition | Huh7.5.1 HCVcc-Cre infection, luciferase reporter, 44 h | Potency, µM (doses to about 41.8 µM), for the others: at the highest dose activity change, negative = inhibition, usual class: inhibitors | actives 3.4% (n = 340,000) | AID 651820
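A cell-based infection assay in which seeded cells (1,000 per well) receive test compound after 4 h, are inoculated with HCVcc-Cre at approximately 0.5 moi, and are incubated 44 h before luminescence detection.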
* hit, by the source's call; ? = inconclusive; · = no result given; [ ] = dose if it differs, or a comment. Hits are enriched below; roughly 11% of the tested compounds scored in any of these assays. Calls follow the shape of the dose curve; as a rule, active = well fitted curve in the direction sought with a large enough effect; inconclusive = small, poorly fitted or top-dose-only effect, or another doubt; inactive = no such curve, though single readings can be large; an effect the other way counts as inactive or inconclusive. Unless noted, % is scaled to controls: 0 for no effect and ±100 for the full control effect; potency is read from the fitted curve at half-maximal effect.

SMILES	AMA1 RON2 block	Pf growth 48h	Pf growth 96h	HCV inhibitor
CC(C)c1ccccc1NC(=O)COC(=O)/C=C/c1cccc([N+](=O)[O-])c1	1.7%	44.7%	57.6%	7.4%
COc1ccc(C2c3ccsc3CCN2C(=O)NC(C)(C)C)cc1 (stereo not drawn)	11.9%	-9.2%	?	22.4µM*
COc1c(C)cc(S(=O)(=O)NCc2ccco2)c(C)c1C	-1.4%	?	?	12.8%
CCOC(=O)N1CCC(NC(=O)C2CCCN(Cc3nc(-c4cccc(Cl)c4)oc3C)C2)CC1 (stereo not drawn)	3.1%	·	?	5.62µM*
O=C(O)c1cn(C2CCCCC2)c2ccccc2c1=O	-5.1%	?	-19.4%	0.4%
O=C1/C(=C/c2ccccc2)SC(=S)N1CCCC(=O)N1CCCCC1CCO (stereo not drawn)	-1.3%	?	7.38µM*	?
Cc1nn(C)cc1S(=O)(=O)NCc1ccccc1Cl	-9.7%	8.9%	?	4.5%
CCOC(=O)c1c(C)n(CCOc2ccccc2)c2ccc(O)cc12	6.7%	-12.4%	?	10.5%
COc1ccc(C2c3c(ccc4ccccc34)Oc3ncn4nc(-c5ccco5)nc4c32)cc1 (stereo not drawn)	-1.3%	?	3.7µM*	?
CC1CC(C)CN(S(=O)(=O)c2ccc(NC(=O)C3CSC4(C)CCC(=O)N34)cc2)C1 (stereo not drawn)	-15.0%	?	9.28µM*	?
Cc1nc(N2CCN(S(=O)(=O)c3ccc(F)cc3)CC2)c2c(C)c(C)sc2n1	0.8%	·	11.8%	15.5%
CCOC(=O)/C(=C/C=C/c1ccccc1)NC(=O)c1ccccc1	1.1%	16.7%	10.4µM*	?
Cc1ccc(C)c(N2CCN(CCCNC(=O)CCC(=O)N3CCOc4ccc(Cl)cc43)CC2)c1	·	?	12.7%	·
O=C(CCc1nc(-c2ccccc2Cl)no1)Nc1cccnc1	7.5%	14.4%	-0.3%	12.6µM*
COc1ccc(CCNC(=O)[C@H](C)N2C(=O)N3CCc4c([nH]c5ccccc45)[C@@]3(C)C2=O)cc1	-4.2%	?	?	4.47µM*
COc1ccc(C2CC(c3ccccc3OC(C)=O)=NN2C(=O)/C=C/c2ccccc2)cc1OC (stereo not drawn)	-14.6%	2.62µM*	?	-26.4%
O=C(NC(NC(=S)N1CCOCC1)C(Cl)(Cl)Cl)c1cccc2ccccc12 (stereo not drawn)	-7.6%	2.94µM*	51.2%	?
COc1ccccc1CNC(=O)C1CCC(CNS(=O)(=O)c2ccc(C)cc2)CC1 (stereo not drawn)	9.7%	?	7.38µM*	?
O=C1NC[C@H](Cc2ccccc2)N(C[C@H]2CCCN2C[C@H](Cc2ccccc2)N2C[C@H](Cc3ccc(O)cc3)N(CCc3ccccc3)C(=O)C2=O)C1=O	-5.1%	·	·	3.9%
Cc1ccccc1NS(=O)(=O)c1ccc(C(=O)NCCCN2CCOCC2)cc1	-26.1%	-2.0%	-3.6%	-0.5%
CNS(=O)(=O)/C=C/c1ccccc1	7.1%	34.3%	19.2%	23.6%
Nc1ncnc2c1ncn2[C@@H]1O[C@H](CCC(=O)NCc2ccccc2)[C@@H](O)[C@H]1O	9.3%	·	·	·
CSc1sc(-c2ccnc(SCC(=O)C(C)(C)C)n2)c2c1C(=O)CC(C)(C)C2	-0.7%	?	4.65µM*	-5.2%
Cc1cc(C(=O)N/N=C2\CC(=O)c3ccccc32)c(C)n1-c1ccccc1	16.7%	-48.1%	?	-8.1%
CS(=O)(=O)N(Cc1ccccc1Cl)c1ccc(C(=O)NCc2ccccn2)cc1	53.0%	?	10.4µM*	9.4%
SMILES	AMA1 RON2 block	Pf growth 48h	Pf growth 96h	HCV inhibitor
Cc1ccc(OCc2cc(C(=O)NCC3COCCO3)no2)cc1C (stereo not drawn)	-0.3%	-5.6%	10.4µM*	14.6%
CCOCCn1c(CN2CCN(c3cccc(Cl)c3)CC2)nc2c1c(=O)n(C)c(=O)n2C	-21.0%	·	-13.0%	15.8µM*
COc1cc(/C=c2\sc3n(c2=O)CCCN=3)ccc1O	8.6%	54.0%	41.6%	-4.9%
CC(/C=C/c1ccccc1)=N\NC(=O)c1ccncc1	41.2%	-27.2%	8.8%	1.0%
Cc1cc(N2CCN(C3CCCC3)CC2)n2c(nc3ccccc32)c1C#N	3.9%	0.294µM*	0.233µM*	35.4%
NCc1cc2c3c(c1)CCCN3CCC2	17.2%	-6.0%	7.38µM*	6.2%
COc1ccc(CNc2cc(C)ccc2C)c(OC)c1OC	-12.9%	?	·	?
CCc1cccc2c(=O)c(C(=O)N3CCOCC3)c[nH]c12	5.8%	6.2%	?	15.0%
COc1ccc(OC)c(NC(=O)C2(C)CCN2CCOc2ccccc2)c1 (stereo not drawn)	2.5%	·	·	·
CCCCN(CC)C(=O)C1CCC(CNS(=O)(=O)c2cccc3nsnc23)CC1 (stereo not drawn)	13.7%	-12.1%	?	5.1%
Cc1ccc(C(=O)OCCn2cc(C#N)c(=O)[nH]c2=O)cc1	45.4%	40.7%[1.15 µM]	22.0%	21.6%
CN(C(=S)Nc1ccc(SC(F)F)cc1)C(c1ccccc1)c1ccccc1	20.6%	9.28µM*	?	?
O=C(NC1CCCCC1NC(=O)c1ccco1)c1ccco1 (stereo not drawn)	2.3%	13.9%	?	20.4%
O=C1c2cccc3cccc(c23)C(=O)N1CCN1CCN(C(=S)Nc2ccc(Cl)cc2)CC1	1.2%	27.6%	237.9%	-13.6%
COc1ccc(N2CCN(C(=O)c3ccc(CNS(=O)(=O)c4cc(C)ccc4C)cc3)CC2)cc1	-28.2%	-3.9%	-1.4%	?
CN(CC(=O)Nc1cccc(F)c1)CC(=O)NC(c1ccccc1)c1ccccc1	6.8%	11.7µM*	?	-16.7%
CC1CCCN(S(=O)(=O)c2ccc(NC(=O)C3CC(=O)N(c4ccccc4)C3)cc2)C1 (stereo not drawn)	-7.1%	0.0%	9.28µM*	?
COCCn1nc2cc(C(=O)NCC34CC5CC(CC(C5)C3)C4)ccc2c1OC	5.2%	?	-2.8%	-3.5%
CC(C)NC(=O)NC(=O)COC(=O)C1(C)CC1(Cl)Cl (stereo not drawn)	-1.2%	76.1%	39.3%	1.9%
COCC(C)NC(=O)COCc1cc(-c2ccc3c(c2)OCO3)on1 (stereo not drawn)	-2.8%	-8.8%	0.4%	3.1%
NC1=NC2(CCCCC2)N=C(Nc2ccc(Br)cc2)N1	24.7%	1.04µM*	?	?
CCOC(CCNC(=O)CCC(=O)Nc1ccc2nc(N3CCN(C)CC3)cc(C)c2c1)OCC	11.3%	-14.2%	?	-6.7%
Cc1ncoc1C(=O)N1CCc2c([nH]c3ccccc23)C1C1CCCCC1 (stereo not drawn)	-4.6%	14.7µM*	?	16.1%
CS(=O)(=O)N1CCc2cc(-c3csc(NC(=O)C(c4ccccc4)c4ccccc4)n3)ccc21	-4.1%	13.1µM*	·	-22.3%
CN1CCc2ccccc2Cc2[nH]c3ccccc3c2CC1	-8.5%	8.28µM*	6.57µM*	-17.2%
COc1cc(C(=O)c2c(C)c(CCC#N)n3ccccc23)cc(OC)c1OC	-0.1%	9.28µM*	-18.7%	-2.2%
COc1ccc(C2c3cc(OC)c(OC)cc3CCN2C(=O)c2cccc([N+](=O)[O-])c2)cc1OC (stereo not drawn)	-19.6%	?	9.28µM*	-13.8%
Nc1ccc2c(c1)C(=O)c1cc(N)c(Cl)cc1-2	-10.5%	·	·	25.1µM*
O=C(COC(=O)/C=C/c1ccc(F)cc1)Nc1ccccc1-c1ccccc1	-7.0%	-15.0%	-0.3%	10.5%
